Assay results as given in PubChem BioAssay.
The source made the active and inactive calls. Unless noted, no rule for the calls is given here.

Experiments:
[1] = A549 cell viability effects, profiling panel, calcein-AM fluorescence, 48 h, basal (AID 1162); settings: higher = more signal; also: test concentration not given here
[2] = adipocyte viability effects, profiling panel, cell-based, 3T3-L1 adipocytes, calcein-AM fluorescence, 48 h, basal (AID 1163); settings: 3T3-L1 adipocytes viability, higher = more signal; also: test concentration not given here
[3] = HepG2 cell viability effects, profiling panel, calcein-AM fluorescence, 48 h, basal (AID 1164); settings: higher = more signal; also: test concentration not given here
[4] = MM1S cell viability effects, profiling panel, calcein-AM fluorescence, 48 h, basal (AID 1165); settings: higher = more signal;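 also: viability of MM1S multiple myeloma cells under basal unstimulated conditions; test concentration not given here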
[5] = basal RPMI8226 viability, no added stimulus, profiling panel, cell-based, calcein-AM fluorescence, 48 h, PK04 Diversity Set (AID 1166); settings: RPMI8226 myeloma viability, higher = more signal;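 also: cells grown under basal conditions without added stimulus; test concentration not given here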
[6] = basal HepG2 mitochondrial membrane potential changes, profiling panel, cell-based, JC-1 fluorescence, 24 h, 100 nL compound (AID 1167); settings: higher = more signal; also: test concentration not given here
[7] = basal 3T3-L1 adipocyte mitochondrial potential changes, profiling panel, cell-based, JC-1 fluorescence, 3T3-L1 adipocytes, 24 h, 100 nL compound (AID 1168); settings: JC-1 mitochondrial fluorescence, higher = more signal, called active from +8 up or from −8 down; also: test concentration not given here
[8] = basal RPMI8226 mitochondrial membrane potential changes, profiling panel, cell-based, JC-1 fluorescence, 24 h, 100 nL compound (AID 1169); settings: RPMI8226 myeloma, JC-1 mitochondrial potential fluorescence, higher = more signal; also: test concentration not given here
[9] = basal MM1S mitochondrial membrane potential changes, profiling panel, cell-based, JC-1 fluorescence, 24 h, 100 nL compound (AID 1170); settings: higher = more signal; also: test concentration not given here
[10] = A549 lung cancer cell viability effects, profiling panel, resazurin fluorescence, 24 h, PK04 Diversity Set (AID 1171); settings: higher = more signal, called active from +8 up or from −8 down; also: test concentration not given here
[11] = HepG2 liver cancer cell viability effects, profiling panel, resazurin fluorescence, 24 h, PK04 Diversity Set (AID 1172); settings: higher = more signal; also: test concentration not given here
[12] = basal S. cerevisiae growth modulation, no modifier, primary screen, OD600, strain BY4716, 24 h, basal condition (AID 1173); settings: OD600, 24 h, higher = more signal, called active from +8 up or from −8 down
[13] = MM1S myeloma cell viability, profiling panel, resazurin fluorescence, basal, 24 h, PK04 Diversity Set (AID 1174); settings: higher = more signal, called active from +8 up or from −8 down;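 also: MM1S multiple myeloma cell line; test concentration not given here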
[14] = biological target: Dihydroorotate dehydrogenase (quinone), mitochondrial (Plasmodium falciparum (isolate 3D7)) (UniProt Q08210); experiment: PfDHODH enzyme inhibitors, primary screen, biochemical, C-terminal His tag, absorbance 600 nm (AID 1175); settings: DCIP absorbance 600 nm, higher = more signal, called active from +8 up or from −8 down;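 also: recombinant parasite enzyme with a five histidine tag at its C terminus; test concentration not given here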
Dihydroorotate dehydrogenase (quinone), mitochondrial (Plasmodium falciparum (isolate 3D7)), sequence (Q08210 whole entry, looked up): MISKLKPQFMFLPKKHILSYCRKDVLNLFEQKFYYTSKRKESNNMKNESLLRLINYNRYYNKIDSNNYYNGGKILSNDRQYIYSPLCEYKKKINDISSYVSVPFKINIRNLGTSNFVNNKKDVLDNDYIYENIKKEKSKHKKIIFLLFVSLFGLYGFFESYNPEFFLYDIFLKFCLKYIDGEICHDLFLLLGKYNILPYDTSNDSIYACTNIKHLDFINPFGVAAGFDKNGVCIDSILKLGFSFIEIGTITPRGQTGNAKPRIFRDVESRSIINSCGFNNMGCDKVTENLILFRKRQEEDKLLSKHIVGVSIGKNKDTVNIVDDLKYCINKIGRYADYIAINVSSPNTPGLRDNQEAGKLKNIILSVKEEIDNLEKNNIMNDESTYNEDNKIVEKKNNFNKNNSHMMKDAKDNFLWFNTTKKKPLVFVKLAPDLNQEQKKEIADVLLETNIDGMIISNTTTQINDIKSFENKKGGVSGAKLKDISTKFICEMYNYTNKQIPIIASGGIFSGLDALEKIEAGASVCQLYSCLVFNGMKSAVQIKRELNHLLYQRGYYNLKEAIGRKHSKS

[15] = P. aeruginosa biofilm formation inhibitors, primary screen, strain PAO1, LB-PBS medium, absorbance 600 nm (AID 1176); also: test concentration not given here; settings: P. aeruginosa PAO1 growth/biofilm, A600, 12 h; higher = more signal
[16] = S. cerevisiae RM11-1a growth modifiers, primary screen, strain RM11-1a, OD600, basal, 24 h (AID 1177); settings: OD600, 24 h, higher = more signal, called active from +8 up or from −8 down;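 also: cultures grown under basal conditions with no added stressor; test concentration not given here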
[17] = E. coli acrAB mutant growth effects, primary screen, E. coli filamentation inducers, strain DRC39, OD650, 24 h (AID 1178); settings: higher = more signal, called active from +8 up or from −8 down;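 also: growth measured as culture turbidity by optical density at 650 nm; test concentration not given here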
[18] = E. coli acrAB mutant growth effects, primary screen, E. coli filamentation inducers, strain DRC39, OD650, 48 h (AID 1179);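 also: screen aims at cell division blockers that make cells filament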; settings: E. coli DRC39 delta-acrAB growth, higher = more signal, called active from +8 up or from −8 down
[19] = RPMI8226 myeloma cell viability, profiling panel, resazurin fluorescence, basal, 24 h, PK04 Diversity Set (AID 1180); settings: higher = more signal;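 also: RPMI8826 multiple myeloma cell line at 5000 cells per well; test concentration not given here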
[20] = biological target: E3 ubiquitin-protein ligase XIAP (Homo sapiens) (UniProt P98170); experiment: XIAP binders, primary screen, biophysical, small-molecule microarray, fluorescence 635 nm (AID 1181); settings: small-molecule microarray binding, higher = more signal;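 also: score merges 667 nm emission and signal to noise over triplicate slides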
E3 ubiquitin-protein ligase XIAP (Homo sapiens), sequence (P98170 whole entry, looked up): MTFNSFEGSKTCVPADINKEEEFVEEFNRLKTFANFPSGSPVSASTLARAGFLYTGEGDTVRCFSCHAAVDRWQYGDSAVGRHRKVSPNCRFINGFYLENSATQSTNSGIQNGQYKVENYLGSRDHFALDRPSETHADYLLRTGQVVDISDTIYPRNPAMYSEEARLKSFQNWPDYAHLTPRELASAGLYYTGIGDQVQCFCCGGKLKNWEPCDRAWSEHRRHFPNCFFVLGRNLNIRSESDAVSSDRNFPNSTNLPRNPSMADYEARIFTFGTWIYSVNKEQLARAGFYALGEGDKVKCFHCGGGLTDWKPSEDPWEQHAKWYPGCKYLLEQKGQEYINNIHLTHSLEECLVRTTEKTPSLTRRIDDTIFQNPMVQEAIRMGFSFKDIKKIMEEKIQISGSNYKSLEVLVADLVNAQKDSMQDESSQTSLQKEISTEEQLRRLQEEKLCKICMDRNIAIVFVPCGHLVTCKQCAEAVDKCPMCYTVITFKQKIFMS

CC(C)CNC(=O)[C@@]1(c2ccc([N+](=O)[O-])cc2)CC(=O)N(C2CCCCC2)[C@@H]1c1ccc(CO)cc1 gave a z-score [1] of -0.0452, a z-score [2] of 0.389 and a z-score [3] of -0.004. It also gave a z-score [4] of -0.41, a z-score [5] of 0.542 and a z-score [6] of 0.634. The z-score [7] was -0.6 (inactive), the z-score [8] was -0.426 and the z-score [9] was 0.771. The z-score [10] was 0.436 (inactive), the z-score [11] was 0.0751 and the z-score [12] was -1.68 (inactive). For the same molecule, the z-score [13] was 1.17 (inactive), the composite z-score [14] was -0.0682 (inactive) and the z-score [15] was -0.301 (inactive). For the same molecule, the z-score [16] was -0.377 (inactive), the z-score [17] was 0.637 (inactive) and the z-score [18] was 0.0367 (inactive). It also gave a z-score [19] of 1.12 and a composite z-score [20] of 0.14.

Work on Cc1cccc([C@H]2C[C@H]3C(Br)=C[C@@H]2C(=O)[C@]32CO2)c1 yielded a z-score [1] of -0.798, a z-score [2] of 0.0171 and a z-score [3] of -1.24. It also gave a z-score [4] of -3.14, a z-score [5] of -2.72 and a z-score [6] of -0.565. For the same molecule, the z-score [7] was 0.404 (inactive), the z-score [8] was -0.837 and the z-score [9] was -0.262. For the same molecule, the z-score [10] was -0.581 (inactive), the z-score [11] was -0.536 and the z-score [12] was -12.1 (active). For the same molecule, the z-score [13] was -0.423 (inactive), the composite z-score [14] was 0.288 (inactive) and the z-score [15] was 0.142 (inactive). The z-score [16] was 0.622 (inactive), the z-score [17] was 0.906 (inactive) and the z-score [18] was -0.0628 (inactive). For the same molecule, the z-score [19] was -0.332 and the composite z-score [20] was 0.172.

For CCOC(=O)C1=C[C@@H](C(C)(C)C)N(S(=O)(=O)c2ccc(C)cc2)[C@H]1c1cccc(Cl)c1, the z-score [1] was -2.79, the z-score [2] was -0.192 and the z-score [3] was -2.64. The z-score [4] was -2.77, the z-score [5] was -4.21 and the z-score [6] was 5.38. The z-score [7] was 0.318 (inactive), the z-score [8] was -1.14 and the z-score [9] was -2.3. The z-score [10] was -1.12 (inactive), the z-score [11] was -0.594 and the z-score [12] was 2.15 (inactive). The z-score [13] was -1.66 (inactive), the composite z-score [14] was 1.08 (inactive) and the z-score [15] was 0.16 (inactive). The z-score [16] was 2.81 (inactive), the z-score [17] was -0.326 (inactive) and the z-score [18] was -0.104 (inactive). The z-score [19] was -3.41 and the composite z-score [20] was -0.0994.

For C=C(COC)/C(=C/C[C@H](OC(C)=O)c1cccc(OCCO)c1)c1cnc2ccccc2c1, the z-score [1] was 0.858, the z-score [2] was 1.01 and the z-score [3] was 0.455. The z-score [4] was -2.78, the z-score [5] was -0.114 and the z-score [6] was 0.713. For the same molecule, the z-score [7] was -0.437 (inactive), the z-score [8] was 0.23 and the z-score [9] was -0.0946. For the same molecule, the z-score [10] was 0.127 (inactive), the z-score [11] was -0.0054 and the z-score [12] was 1.02 (inactive). For the same molecule, the z-score [13] was -0.496 (inactive), the composite z-score [14] was -6.23 (inactive) and the z-score [15] was 0.0721 (inactive). For the same molecule, the z-score [16] was 1.56 (inactive), the z-score [17] was -0.901 (inactive) and the z-score [18] was -0.856 (inactive). For the same molecule, the z-score [19] was -0.58 and the composite z-score [20] was -0.0749.

COc1ccc([Si](C)(C)[C@H]2[C@H](CC(=O)N3CCC[C@H]3CO)O[C@@]3(C(=O)N(Cc4ccc(N5CCC5=O)cc4)c4ccccc43)[C@@H]2C)cc1 gave a z-score [1] of -0.428, a z-score [2] of 0.303 and a z-score [3] of -0.784. For the same molecule, the z-score [4] was -2.65, the z-score [5] was -3.76 and the z-score [6] was 1.26. The z-score [7] was 0.198 (inactive), the z-score [8] was -1.09 and the z-score [9] was 0.309. The z-score [10] was -0.737 (inactive), the z-score [11] was -1.39 and the z-score [12] was -0.942 (inactive). For the same molecule, the z-score [13] was -1.7 (inactive), the composite z-score [14] was -5.46 (inactive) and the z-score [15] was 1 (inactive). The z-score [16] was 0.194 (inactive), the z-score [17] was -1.17 (inactive) and the z-score [18] was -1.29 (inactive). For the same molecule, the z-score [19] was -0.944 and the composite z-score [20] was -0.0339.

COCCCNC(=O)[C@@H]1c2ccccc2C(=O)N(C2Cc3ccccc3C2)[C@H]1c1ccc(CO)cc1 showed a z-score [1] of 1.12, a z-score [2] of 0.275 and a z-score [3] of 0.165. It also gave a z-score [4] of 0.155, a z-score [5] of 0.261 and a z-score [6] of 2.94. For the same molecule, the z-score [7] was -0.17 (inactive), the z-score [8] was 0.217 and the z-score [9] was 0.494. The z-score [10] was 0.58 (inactive), the z-score [11] was -0.138 and the z-score [12] was -0.483 (inactive). For the same molecule, the z-score [13] was 0.354 (inactive), the composite z-score [14] was -0.774 (inactive) and the z-score [15] was 0.388 (inactive). For the same molecule, the z-score [16] was -0.344 (inactive), the z-score [17] was 0.722 (inactive) and the z-score [18] was 0.468 (inactive). It also gave a z-score [19] of 0.653 and a composite z-score [20] of -0.169.

For C=CCNC(=O)[C@@H]1[C@H]2C(=O)O[C@H](c3ccccc3)[C@H](c3ccccc3)N2[C@H](c2ccc(O)cc2)[C@@]12C(=O)Nc1ccc(C#CCC(C(=O)OC)C(=O)OC)cc12, the z-score [1] was -0.399, the z-score [2] was -0.937 and the z-score [3] was -0.6. For the same molecule, the z-score [4] was -3.31, the z-score [5] was -4.52 and the z-score [6] was -1.76. For the same molecule, the z-score [7] was -0.271 (inactive), the z-score [8] was -1.25 and the z-score [9] was -2.23. The z-score [10] was -0.395 (inactive), the z-score [11] was -0.0043 and the z-score [12] was 1.12 (inactive). The z-score [13] was -6.93 (inactive), the composite z-score [14] was -6.73 (inactive) and the z-score [15] was 1.54 (inactive). For the same molecule, the z-score [16] was 1.4 (inactive), the z-score [17] was -0.0975 (inactive) and the z-score [18] was -0.112 (inactive). For the same molecule, the z-score [19] was -5.23 and the composite z-score [20] was -0.274.

Molecule Cc1ccc(S[C@]2(C(=O)NC(C)C)CC(=O)N(Cc3ccccc3Cl)[C@@H]2c2ccc(CO)cc2)cc1 has a z-score [1] of 0.175, a z-score [2] of 0.35 and a z-score [3] of -0.12. The z-score [4] was -0.387, the z-score [5] was -2.06 and the z-score [6] was -0.142. For the same molecule, the z-score [7] was -0.397 (inactive), the z-score [8] was -0.0618 and the z-score [9] was 0.551. The z-score [10] was 0.232 (inactive), the z-score [11] was -0.167 and the z-score [12] was -0.624 (inactive). The z-score [13] was -0.514 (inactive), the composite z-score [14] was -0.674 (inactive) and the z-score [15] was 1.52 (inactive). For the same molecule, the z-score [16] was 0.343 (inactive), the z-score [17] was -0.332 (inactive) and the z-score [18] was -0.963 (inactive). It also gave a z-score [19] of 0.351 and a composite z-score [20] of -0.0072.

Work on CC(C)C[C@@H]1NC(=O)[C@@H]2C[C@H](C(=O)NCCCCCC[N+](C)(C)C)[C@H](c3cccc(OCCO)c3)N2C1=O yielded a z-score [1] of -0.895, a z-score [2] of 0.137 and a z-score [3] of -1.16. For the same molecule, the z-score [4] was -0.131, the z-score [5] was -0.585 and the z-score [6] was -1.48. For the same molecule, the z-score [7] was 0.229 (inactive), the z-score [8] was 0.108 and the z-score [9] was 0.0386. The z-score [10] was -0.483 (inactive), the z-score [11] was -0.482 and the z-score [12] was 0.62 (inactive). The z-score [13] was -0.384 (inactive), the composite z-score [14] was -0.317 (inactive) and the z-score [15] was 0.683 (inactive). The z-score [16] was -0.0613 (inactive), the z-score [17] was -0.466 (inactive) and the z-score [18] was -1.15 (inactive). The z-score [19] was -0.899 and the composite z-score [20] was -0.227.
